Molecules are shown by their SMILES. The campaign covered roughly 93,000 compounds. About 160 (0.17%) were called active. The full list was thinned out, with actives kept by preference. Values without a mark were called inactive.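 Rule for the calls: active = cell count reduction exceeding the screen mean by over 5 SD, scaled to untreated wells per plate (cut at about 78% in these data); inactive = the rest.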

The nature of this assay: cytotoxicity in TNFa-stimulated HUVEC, primary screen, cytotoxicity control for VCAM1 expression modulator project, imaging, Hoechst nuclei count (AID 848).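 Note: cells counted after 24 h of TNF alpha exposure following the 1 h pretreatment.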 The note with it: HUVEC TNFalpha-stimulated, at 2 µM, active compounds read high.
Take `O=C(CSc1nc2ccccc2o1)N1c2ccccc2Sc2ccc(Cl)cc21`: the cell count reduction was 4.3%.

In the case of `Cc1cc(-c2cccs2)nc(-n2cccc2)n1`, the cell count reduction is 3.7%.

Consider `Cc1n[nH]c(=S)n1/N=C/c1ccc(Br)o1`, for which the cell count reduction is -5.8%.

In the case of `CC(=O)N1CCc2cc(S(=O)(=O)Nc3ccccc3N3CCN(C)CC3)ccc21`, the cell count reduction is -25.4%.

Regarding `C=CCNc1cnn(-c2ccc(C)cc2)c(=O)c1Cl`, the cell count reduction is -7.9%.

Consider `CC1CN(c2nc(-c3ccccc3)nnc2-c2ccccc2)CC(C)O1` (centres undefined), for which the cell count reduction is -11%.

As to `CCNC(=S)N1CCN(C(=O)c2ccco2)CC1`, the cell count reduction is 15%.

`Cc1cc(C)nc(SC(C)C(=O)N/N=C/c2cccs2)n1` (centres undefined): the cell count reduction was -19.7%.

As to `CCCCOC(=O)Cn1c(=O)n(CC(=O)OCCCC)c2cc(C)ccc21`, the cell count reduction was -29.5%.

Consider `Cc1ccc(-n2c(CNc3ccc(F)cc3)nnc2SCC(=O)N2CCOCC2)cc1`, for which the cell count reduction is -20.7%.

Turning to `C=CCn1c(-c2ccc(Cl)cc2)ccc(C#N)c1=O`, the cell count reduction was 4.1%.

Turning to `CCOC(=O)/C(=C\c1ccc([N+](=O)[O-])cc1)C(=O)c1cc(C(C)=O)c(Nc2ccccc2)s1`, the cell count reduction was 5.8%.

In the case of `CCCNS(=O)(=O)c1ccc2c(c1)CCCN2C(C)=O`, the cell count reduction is 100% (active).

Take `CC1(C)Cc2c(sc3nc(SCC(=O)NCc4ccccc4)n(-c4ccccc4)c(=O)c23)CS1`: the cell count reduction was -2.4%.

For `CCC(=O)NCCc1nc2ccccc2n1CC`, the cell count reduction is 14.3%.

Consider `O=C(/C=C/c1ccco1)Nc1ccc(Oc2ccccc2)cc1`, for which the cell count reduction is -16.8%.

Turning to `COc1ccc(Oc2coc3cc(OC(=O)c4cncc(Br)c4)ccc3c2=O)cc1`, the cell count reduction was 7%.

Turning to `COc1ccc(C(=O)NC(=S)Nc2ccccc2N2CCN(S(C)(=O)=O)CC2)cc1OC`, the cell count reduction was -26.7%.

Regarding `CC(C(=O)Nc1ccc(F)c(F)c1F)N1CCCCCC1` (centres undefined), the cell count reduction is 0%.

On to `CN(C(=O)CC(NC(=O)c1ccccc1)(c1ccccc1)c1ccccc1)c1ccccc1`, for which the cell count reduction was 3.7%.

Consider `Cc1ccc2nc(Nc3ccccc3O)nc(-c3ccccc3)c2c1`, for which the cell count reduction was -13.2%.

Regarding `CCc1ccc(C(=O)CSc2nnc(C)c(=O)[nH]2)cc1`, the cell count reduction is -4.6%.

With `Cc1ccc(S(=O)(=O)N(CC(=O)NCCSC2CCCCC2)c2ccccc2F)cc1`, the cell count reduction was -49.8%.

Turning to `CN(C)/C=C/C(=O)c1ccccc1F`, the cell count reduction was -9%.

As to `CC1CC(C)CN(C(=O)CSc2nnc(CSc3ncccn3)n2C)C1` (centres undefined), the cell count reduction was -24.8%.

Take `CCC(c1nnnn1C(C)(C)C)N(Cc1cc2cccc(C)c2n2nnnc12)C1CCCC1` (centres undefined): the cell count reduction is -17%.

As to `O=C(Oc1ccccc1)Oc1ccc2c(c1)oc(=O)c1ccccc12`, the cell count reduction was -8.6%.

On to `O=C1CSC(c2ccccc2)N1c1nc(-c2ccc(Cl)cc2Cl)cs1` (centres undefined), for which the cell count reduction is 12.4%.

As for `CC(C)(CCl)C(=O)Nc1ccc(Sc2ccc(F)cc2)cc1`, the cell count reduction was -6.3%.

The values above are taken from PubChem BioAssay AID848 (Columbia University Molecular Screening Center, 2007).
